# Results taken from PubChem BioAssay (NCI).
# The panel holds about 83,000 compounds, 20% with a hit somewhere; the sample as a whole holds those more often.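 For each line, cells grew in 96-well plates with the test compound present at a single concentration for 48 hours.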 A number with no mark means an inactive call. The source made the active and inactive calls. Rule for the calls: active = growth percent below 10; inactive = the rest.
# Assays:
# Test in all cases: NCI-60 one-dose screen, 48 h (100 = growth as untreated, 0 = no growth, -100 = all killed)
# Conditions in all cases: 10 µM unless noted
# T-47D breast = test system: T-47D breast
# MDA-MB-435 melanoma = test system: MDA-MB-435 melanoma
# SW-620 colon = test system: SW-620 colon
# MCF7 breast = test system: MCF7 breast
# HCT-116 colon = test system: HCT-116 colon
# HCC-2998 colon = test system: HCC-2998 colon
# KM12 colon = test system: KM12 colon
# BT-549 breast = test system: BT-549 breast
Structure (SMILES),growth (T-47D breast),growth (MDA-MB-435 melanoma),growth (SW-620 colon),growth (MCF7 breast),growth (HCT-116 colon),growth (HCC-2998 colon),growth (KM12 colon),growth (BT-549 breast)
CC(=O)Nc1cccc(Nc2nc(N[C@H](C)c3ccccc3)c3ccccc3n2)c1,78.8%,24.3%,61.5%,27.8%,31%,88.7%,55.9%,–
C=CC(=O)N1CC=C(c2cc3c(N[C@H](C)c4ccccc4)ncnc3[nH]2)CC1,71.6%,95%,87%,75.5%,86.1%,89.6%,98.9%,–
CNC(=O)c1cc(-n2ccc3cc(NC(=O)Nc4ccc(N5CCOCC5)c(C(F)(F)F)c4)ccc32)ccn1,47%,40.2%,62.5%,35.3%,20.5%,87.4%,7.44% (active),–
N/C(=N\C(N)=N\c1nc2ccccc2s1)c1ccc2ccccc2c1,79.2%,88.9%,110%,79.3%,63.5%,116%,59.5%,–
CC1(C)[C@@H](O)CC[C@]2(C)[C@H]3CC[C@@H]4[C@H]5[C@H](C(=O)/C=C\c6ccc([N+](=O)[O-])cc6)CC[C@]5(O)CC[C@@]4(C)[C@]3(C)CC[C@@H]12,57.7%,36.1%,30.2%,38.7%,4.14% (active),77.2%,53.3%,–
COC[C@]12CCC(C)(C)C[C@H]1C1=CC[C@@H]3[C@@]4(C)CCCNC(C)(C)[C@@H]4CC[C@@]3(C)[C@]1(C)CC2,28.8%,-76.3% (active),-61.6% (active),-71% (active),-89.6% (active),-91.2% (active),-25.6% (active),–
Oc1[nH]c2ccccc2c1Nn1c(N=N/C=c2/ccc3c(c2)C=NN=3)n[nH]c1=S,99%,103%,99%,77.1%,104%,118%,93.3%,–
CCCn1cnc2c(c1=N)C(c1ccc(F)cc1)c1sc3c(CC)cccc3c1O2 (stereo not drawn),72.7%,-25.2% (active),17.7%,18.1%,7.53% (active),24.2%,10.7%,–
COc1cc(-c2nn(C(C)(C)C)cc2-c2ccnc(NCCCNS(=O)(=O)c3ccc(F)cc3)n2)ccc1Cl,85.1%,75%,95.9%,74.3%,56.1%,108%,78.5%,–
COc1cc(-c2nn(C(C)(C)C)cc2-c2ccnc(NCCCNS(=O)(=O)c3cccc(F)c3)n2)ccc1Cl,69.5%,77.9%,89.7%,71.3%,52.4%,103%,80.3%,–
Nc1ncc(-c2ccc3ncnc(N4CCc5cc(F)c(Cl)cc54)c3c2)cn1,13.5%,27.1%,40.7%,11.9%,20.5%,31.6%,50.6%,–
O=C(Nc1ccc2c(ccn2Cc2ccccn2)c1)c1ccnnc1,97.9%,98.3%,101%,102%,93.2%,120%,99.4%,–
O=C1/C(=C/C=C/c2ccco2)SC(=S)N1C1CCCCC1,68.8%,85.3%,92.2%,54.3%,99.8%,97.3%,96.9%,111%
Nc1nc(Nc2ccccc2SSc2ccccc2Nc2nc(N)nc(-c3ccccc3)n2)nc(-c2ccccc2)n1,74.7%,90.6%,70.5%,68.3%,61.3%,110%,22.1%,–
CS(=O)(=O)Nc1cc(-c2ccc3ncc(C#N)c(NCc4ccccc4)c3c2)cnc1Cl,0.176% (active),-6.33% (active),4.13% (active),6.39% (active),4.12% (active),4.93% (active),8.53% (active),–
Nc1nc(Nc2ccccc2SSc2ccccc2Nc2nc(N)nc(-c3ccc4ccccc4c3)n2)nc(-c2ccc3ccccc3c2)n1,74.9%,85.2%,104%,76%,57.9%,120%,51.5%,–

Structure (SMILES),growth (T-47D breast),growth (MDA-MB-435 melanoma),growth (SW-620 colon),growth (MCF7 breast),growth (HCT-116 colon),growth (HCC-2998 colon),growth (KM12 colon),growth (BT-549 breast)
N#Cc1c(-c2cccs2)cc(-c2cnccn2)nc1SCC(=O)c1ccc(F)cc1,106%,93.3%,96.7%,85.7%,96.6%,117%,99%,–
COc1ccc(S(=O)(=O)NCCCNc2nccc(-c3cn(C(C)(C)C)nc3-c3ccc(Cl)c(OC)c3)n2)cc1,77.3%,89.6%,99.3%,82.4%,66.6%,124%,93%,–
CCCn1cnc2c(c1=N)C(c1ccc(F)cc1)c1sc3c(C)cccc3c1O2 (stereo not drawn),38.3%,-58% (active),16.4%,18.4%,16.7%,57.3%,24.9%,–
CCOC(=O)c1c(N)c(C#N)cn1-c1cc(OC)c(OC)c(OC)c1,–,103%,98.8%,91.1%,113%,115%,108%,107%
C#Cc1ccc(C(=O)NCc2ccc(/C=C/C(=O)c3nccn3C)cc2)cc1,–,26.2%,10.5%,12.2%,14%,9.76% (active),15.5%,51%
CCN(CC)c1cn(-c2ccc(S(N)(=O)=O)cc2)nn1,–,104%,101%,97.5%,116%,107%,102%,109%
COc1ccc2c(c1)c(CC(=O)[Se]CCC#N)c(C)n2C(=O)c1ccc(Cl)cc1,–,-13.4% (active),2.84% (active),2.34% (active),-16.9% (active),75.6%,26.5%,-59.8% (active)
Cc1cc(-c2ccc(Cl)cc2)n(Cc2nnc(SCC(=O)Nc3ccc(S(N)(=O)=O)cc3)n2-c2ccc([N+](=O)[O-])cc2)n1,–,87.4%,84.5%,58%,60.9%,97.8%,79.6%,116%
CC(=O)c1ccc(Nc2nc(SCC(C)C)nc(-c3ccc(F)cc3)c2C#N)cc1,–,111%,110%,114%,108%,119%,104%,110%
COc1ccc2c(c1)c(-c1cc(N)n3nc(-c4cn(C)c5ccc(OC)cc45)cc3n1)cn2C,–,112%,-20.6% (active),32.5%,-4.19% (active),114%,96.9%,117%
CCCn1cnc2c(c1=N)C(c1ccc(OC)cc1)c1sc3c(CC)cccc3c1O2 (stereo not drawn),–,-44.5% (active),28.4%,18.4%,9.7% (active),19.2%,16.8%,33.3%
O=C(NNc1nc2cc(F)c(F)cc2n2c(CN3CC4CNCC4C3)ccc12)c1cnccn1 (stereo not drawn),–,25.3%,23.7%,10.9%,14.8%,31.7%,15.4%,28.7%
Cc1nc(-c2ccccc2O)ccc1C(=O)N=Nc1c(O)[nH]c2ccc(Br)cc12,–,102%,95.9%,91%,99.1%,123%,98.3%,102%
CS(=O)(=O)Nc1cc(-c2ccc3ncc(C#N)c(NCc4cccc(F)c4)c3c2)cnc1Cl,–,5.21% (active),6.55% (active),0.85% (active),4.35% (active),-25.1% (active),6.28% (active),-17.4% (active)
CC(C)(C)n1nnnc1C(Nc1cccc2c1OCO2)c1cc2cccc3ccc4cccc1c4c32 (stereo not drawn),–,84.2%,88.8%,64.9%,63%,98.7%,95.4%,130%
